Structures are written as SMILES.

These results are taken from ChEMBL document CHEMBL1961873, “Compounds: GSK PKIS; Assays: Nanosyn kinase panel” (2012).

The target of test [1] is Fibroblast growth factor receptor 4 (Homo sapiens) (UniProt P22455). The note with it: at 1 µM.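 Also: reported figure is the averaged percent inhibition of FGFR4, from the GSK PKIS kinase screening panel.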
For test [2], the target named is Tyrosine-protein kinase Fgr (Homo sapiens) (UniProt P09769). The settings on record: at 0.1 µM.
Chain of Tyrosine-protein kinase Fgr (Homo sapiens) (P09769 2-529 limits assumed): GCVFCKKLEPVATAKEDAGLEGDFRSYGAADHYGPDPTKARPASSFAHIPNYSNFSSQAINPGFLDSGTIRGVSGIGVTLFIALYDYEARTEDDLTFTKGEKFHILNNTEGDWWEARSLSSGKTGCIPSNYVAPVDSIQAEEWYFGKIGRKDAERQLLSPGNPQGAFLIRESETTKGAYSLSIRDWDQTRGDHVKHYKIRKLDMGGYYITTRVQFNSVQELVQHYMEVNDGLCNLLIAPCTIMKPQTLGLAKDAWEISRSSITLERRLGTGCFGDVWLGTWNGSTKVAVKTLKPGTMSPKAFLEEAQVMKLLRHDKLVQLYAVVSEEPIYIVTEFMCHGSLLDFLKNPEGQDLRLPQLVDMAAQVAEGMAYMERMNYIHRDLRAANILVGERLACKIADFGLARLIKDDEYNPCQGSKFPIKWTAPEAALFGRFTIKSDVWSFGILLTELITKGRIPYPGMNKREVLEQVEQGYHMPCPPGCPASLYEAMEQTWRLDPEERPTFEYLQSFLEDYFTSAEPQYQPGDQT
Test [3] shares this target. The note with it: at 1 µM.
For test [4], the target named is Vascular endothelial growth factor receptor 1 (Homo sapiens) (UniProt P17948). The settings on record: at 0.1 µM.
Chain of Vascular endothelial growth factor receptor 1 (Homo sapiens) (P17948 whole entry): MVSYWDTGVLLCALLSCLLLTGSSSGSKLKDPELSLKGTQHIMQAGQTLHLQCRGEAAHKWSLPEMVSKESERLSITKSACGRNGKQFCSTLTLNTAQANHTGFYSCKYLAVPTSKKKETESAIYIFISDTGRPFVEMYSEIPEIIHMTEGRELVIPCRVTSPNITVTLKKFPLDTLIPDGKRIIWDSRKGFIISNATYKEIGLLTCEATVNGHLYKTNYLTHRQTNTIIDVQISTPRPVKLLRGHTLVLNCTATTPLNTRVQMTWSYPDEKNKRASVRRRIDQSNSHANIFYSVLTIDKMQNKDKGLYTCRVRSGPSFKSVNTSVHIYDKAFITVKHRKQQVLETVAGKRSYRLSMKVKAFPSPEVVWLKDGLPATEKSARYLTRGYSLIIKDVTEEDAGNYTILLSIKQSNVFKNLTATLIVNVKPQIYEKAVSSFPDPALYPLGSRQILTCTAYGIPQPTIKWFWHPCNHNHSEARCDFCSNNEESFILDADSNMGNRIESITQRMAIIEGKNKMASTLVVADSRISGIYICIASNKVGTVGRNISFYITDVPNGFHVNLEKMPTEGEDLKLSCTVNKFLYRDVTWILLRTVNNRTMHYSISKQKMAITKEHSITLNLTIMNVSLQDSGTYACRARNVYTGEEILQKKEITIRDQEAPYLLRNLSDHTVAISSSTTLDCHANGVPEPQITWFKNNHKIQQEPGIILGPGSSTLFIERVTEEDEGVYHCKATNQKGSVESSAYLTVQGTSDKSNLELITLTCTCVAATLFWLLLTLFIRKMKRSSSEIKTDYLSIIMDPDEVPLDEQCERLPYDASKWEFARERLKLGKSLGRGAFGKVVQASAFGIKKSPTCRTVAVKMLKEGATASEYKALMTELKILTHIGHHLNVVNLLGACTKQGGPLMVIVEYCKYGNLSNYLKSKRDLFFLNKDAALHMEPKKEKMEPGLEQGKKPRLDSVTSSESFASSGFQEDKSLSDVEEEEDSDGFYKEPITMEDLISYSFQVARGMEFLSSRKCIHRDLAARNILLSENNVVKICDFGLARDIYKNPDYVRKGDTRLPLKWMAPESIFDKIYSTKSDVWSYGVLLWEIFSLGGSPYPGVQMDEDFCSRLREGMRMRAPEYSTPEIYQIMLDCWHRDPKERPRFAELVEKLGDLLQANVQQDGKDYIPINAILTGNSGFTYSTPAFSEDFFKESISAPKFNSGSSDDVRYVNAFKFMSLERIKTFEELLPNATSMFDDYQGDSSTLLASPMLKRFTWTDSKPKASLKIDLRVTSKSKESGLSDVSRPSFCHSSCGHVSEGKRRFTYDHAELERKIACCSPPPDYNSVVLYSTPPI
The target is the same in test [5]. The settings on record: at 1 µM.
In test [6] the target is Receptor-type tyrosine-protein kinase FLT3 (Homo sapiens) (UniProt P36888). The note with it: at 0.1 µM.
The target is the same in test [7]. The settings on record: at 1 µM.
Test [8] concerns T1, Receptor-type tyrosine-protein kinase FLT3 (Homo sapiens), P36888 [D835Y].
T1 sequence (whole entry): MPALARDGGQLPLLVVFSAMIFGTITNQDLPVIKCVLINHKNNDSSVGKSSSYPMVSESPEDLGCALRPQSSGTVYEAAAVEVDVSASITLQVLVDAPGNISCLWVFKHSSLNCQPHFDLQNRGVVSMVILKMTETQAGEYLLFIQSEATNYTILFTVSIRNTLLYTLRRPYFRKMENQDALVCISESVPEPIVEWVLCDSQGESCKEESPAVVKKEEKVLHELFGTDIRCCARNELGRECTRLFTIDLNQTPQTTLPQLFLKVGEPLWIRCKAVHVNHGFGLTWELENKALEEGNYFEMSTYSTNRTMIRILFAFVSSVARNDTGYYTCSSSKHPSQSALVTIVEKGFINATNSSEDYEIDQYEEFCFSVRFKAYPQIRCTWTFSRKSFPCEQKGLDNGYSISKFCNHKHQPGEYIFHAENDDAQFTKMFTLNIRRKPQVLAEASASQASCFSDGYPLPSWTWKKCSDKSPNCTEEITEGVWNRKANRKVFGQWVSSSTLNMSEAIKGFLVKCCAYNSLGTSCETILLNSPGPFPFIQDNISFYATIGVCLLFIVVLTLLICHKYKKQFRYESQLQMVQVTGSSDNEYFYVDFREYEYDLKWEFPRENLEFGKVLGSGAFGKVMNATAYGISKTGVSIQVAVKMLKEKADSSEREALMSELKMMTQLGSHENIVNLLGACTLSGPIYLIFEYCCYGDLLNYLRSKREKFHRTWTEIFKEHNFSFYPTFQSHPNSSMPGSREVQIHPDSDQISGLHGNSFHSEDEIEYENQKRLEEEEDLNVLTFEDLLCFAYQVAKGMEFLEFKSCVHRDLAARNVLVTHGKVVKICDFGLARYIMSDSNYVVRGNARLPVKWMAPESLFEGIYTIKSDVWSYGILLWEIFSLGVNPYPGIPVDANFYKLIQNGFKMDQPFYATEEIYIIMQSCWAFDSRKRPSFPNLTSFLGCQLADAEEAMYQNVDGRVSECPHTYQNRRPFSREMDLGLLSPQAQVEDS
The note with it: at 0.1 µM.

Test [9] concerns the target Non-receptor tyrosine-protein kinase TYK2 (Homo sapiens) (UniProt P29597). The note with it: at 1 µM.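 Also: values are mean percent inhibition of TYK2 kinase.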
For test [10], the target named is T2, Tyrosine-protein kinase receptor TYRO3 (Homo sapiens) (UniProt Q06418).
T2 sequence (whole entry): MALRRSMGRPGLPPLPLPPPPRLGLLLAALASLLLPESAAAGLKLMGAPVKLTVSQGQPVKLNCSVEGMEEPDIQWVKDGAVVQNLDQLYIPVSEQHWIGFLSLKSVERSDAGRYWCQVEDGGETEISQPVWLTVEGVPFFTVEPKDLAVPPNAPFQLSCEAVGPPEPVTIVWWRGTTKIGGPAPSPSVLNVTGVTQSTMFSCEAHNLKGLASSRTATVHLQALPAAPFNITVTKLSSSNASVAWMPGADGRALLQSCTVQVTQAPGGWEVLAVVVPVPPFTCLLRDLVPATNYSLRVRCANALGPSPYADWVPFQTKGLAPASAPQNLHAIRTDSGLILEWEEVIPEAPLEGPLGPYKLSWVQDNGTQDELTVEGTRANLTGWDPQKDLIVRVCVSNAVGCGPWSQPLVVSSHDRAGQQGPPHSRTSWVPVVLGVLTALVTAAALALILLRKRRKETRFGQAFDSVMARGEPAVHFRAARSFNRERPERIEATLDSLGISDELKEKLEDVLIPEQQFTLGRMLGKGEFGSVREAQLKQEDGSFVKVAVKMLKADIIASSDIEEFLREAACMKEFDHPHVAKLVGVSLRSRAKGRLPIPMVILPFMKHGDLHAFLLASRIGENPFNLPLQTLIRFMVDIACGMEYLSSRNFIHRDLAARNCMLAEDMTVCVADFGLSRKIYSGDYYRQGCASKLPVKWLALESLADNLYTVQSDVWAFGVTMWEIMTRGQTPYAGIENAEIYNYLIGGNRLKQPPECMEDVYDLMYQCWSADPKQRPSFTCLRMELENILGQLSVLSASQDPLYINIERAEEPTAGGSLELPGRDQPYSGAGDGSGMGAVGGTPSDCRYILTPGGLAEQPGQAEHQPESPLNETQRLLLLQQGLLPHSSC
The settings on record: at 0.1 µM.

Test [11] deals with T2, Tyrosine-protein kinase receptor TYRO3 (Homo sapiens). The settings on record: at 1 µM.
The target of test [12] is Tyrosine-protein kinase Yes (Homo sapiens) (UniProt P07947). The settings on record: at 0.1 µM.
Chain of Tyrosine-protein kinase Yes (Homo sapiens) (P07947 2-543 limits assumed): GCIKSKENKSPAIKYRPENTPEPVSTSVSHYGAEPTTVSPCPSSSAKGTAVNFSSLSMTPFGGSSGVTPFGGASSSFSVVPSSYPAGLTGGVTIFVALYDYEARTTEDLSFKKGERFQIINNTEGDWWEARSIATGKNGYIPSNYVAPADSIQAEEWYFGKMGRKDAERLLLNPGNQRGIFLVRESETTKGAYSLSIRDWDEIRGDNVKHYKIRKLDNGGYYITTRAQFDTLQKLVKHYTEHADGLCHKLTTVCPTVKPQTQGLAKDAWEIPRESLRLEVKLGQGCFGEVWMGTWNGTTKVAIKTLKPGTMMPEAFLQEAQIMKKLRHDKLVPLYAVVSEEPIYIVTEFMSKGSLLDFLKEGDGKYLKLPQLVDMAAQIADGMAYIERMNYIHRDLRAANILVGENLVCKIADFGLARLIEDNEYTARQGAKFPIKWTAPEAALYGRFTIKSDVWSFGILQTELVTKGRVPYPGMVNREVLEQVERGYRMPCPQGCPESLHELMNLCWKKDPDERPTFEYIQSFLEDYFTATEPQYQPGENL
Test [13] has the same target. The settings on record: at 1 µM.
Test [14] deals with T3, Tyrosine-protein kinase ZAP-70 (Homo sapiens) (UniProt P43403).
T3 sequence (whole entry): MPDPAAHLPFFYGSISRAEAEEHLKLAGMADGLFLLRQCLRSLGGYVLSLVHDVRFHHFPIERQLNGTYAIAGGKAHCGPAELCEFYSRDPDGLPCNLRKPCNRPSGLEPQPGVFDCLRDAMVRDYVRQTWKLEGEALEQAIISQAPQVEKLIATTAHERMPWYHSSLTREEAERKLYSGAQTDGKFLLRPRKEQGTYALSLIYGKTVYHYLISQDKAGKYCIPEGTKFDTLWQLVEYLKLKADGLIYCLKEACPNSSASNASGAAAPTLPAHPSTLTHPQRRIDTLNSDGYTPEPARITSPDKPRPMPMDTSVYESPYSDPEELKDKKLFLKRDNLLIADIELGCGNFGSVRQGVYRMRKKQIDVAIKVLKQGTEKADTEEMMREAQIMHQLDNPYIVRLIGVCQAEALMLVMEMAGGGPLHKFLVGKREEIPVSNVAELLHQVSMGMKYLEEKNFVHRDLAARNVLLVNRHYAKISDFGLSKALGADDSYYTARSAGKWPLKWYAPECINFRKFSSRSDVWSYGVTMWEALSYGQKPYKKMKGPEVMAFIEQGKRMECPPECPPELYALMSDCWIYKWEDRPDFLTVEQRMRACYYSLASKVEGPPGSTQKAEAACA
The note with it: at 0.1 µM.

Test [15] concerns the target T3, Tyrosine-protein kinase ZAP-70 (Homo sapiens). The settings on record: at 1 µM.
For test [16], the target named is Serine/threonine-protein kinase B-raf (Homo sapiens) (UniProt P15056). The note with it: at 0.1 µM.
For test [17] the target is unchanged. The note with it: at 1 µM.
Test [18] concerns Serine/threonine-protein kinase B-raf (Homo sapiens), P15056 [V600E]. The note with it: at 0.1 µM.
The test system is the same in test [19]. The settings on record: at 1 µM.
The target in test [20] is RAF proto-oncogene serine/threonine-protein kinase (Homo sapiens) (UniProt P04049). The note with it: at 0.1 µM.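 Also: values are mean CRAF kinase inhibition from profiling of the GSK Published Kinase Inhibitor Set.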
Chain of RAF proto-oncogene serine/threonine-protein kinase (Homo sapiens) (P04049 whole entry): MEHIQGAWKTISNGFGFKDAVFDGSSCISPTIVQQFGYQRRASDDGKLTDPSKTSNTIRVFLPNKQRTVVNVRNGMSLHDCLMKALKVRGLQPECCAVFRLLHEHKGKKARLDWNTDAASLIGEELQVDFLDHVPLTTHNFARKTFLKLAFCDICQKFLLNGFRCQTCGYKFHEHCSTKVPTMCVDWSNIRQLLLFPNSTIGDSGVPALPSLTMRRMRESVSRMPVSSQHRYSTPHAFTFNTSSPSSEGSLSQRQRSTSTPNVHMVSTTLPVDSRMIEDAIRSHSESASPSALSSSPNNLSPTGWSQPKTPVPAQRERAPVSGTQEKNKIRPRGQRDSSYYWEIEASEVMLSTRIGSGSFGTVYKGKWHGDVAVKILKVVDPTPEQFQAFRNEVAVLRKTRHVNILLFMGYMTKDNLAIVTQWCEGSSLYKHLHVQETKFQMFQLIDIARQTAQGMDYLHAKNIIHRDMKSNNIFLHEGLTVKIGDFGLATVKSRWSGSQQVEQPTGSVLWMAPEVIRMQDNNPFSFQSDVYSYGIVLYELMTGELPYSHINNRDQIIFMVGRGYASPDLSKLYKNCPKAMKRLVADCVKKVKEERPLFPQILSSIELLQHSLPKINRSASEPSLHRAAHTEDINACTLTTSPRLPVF

Chain of Fibroblast growth factor receptor 4 (Homo sapiens) (P22455 22-802 limits assumed): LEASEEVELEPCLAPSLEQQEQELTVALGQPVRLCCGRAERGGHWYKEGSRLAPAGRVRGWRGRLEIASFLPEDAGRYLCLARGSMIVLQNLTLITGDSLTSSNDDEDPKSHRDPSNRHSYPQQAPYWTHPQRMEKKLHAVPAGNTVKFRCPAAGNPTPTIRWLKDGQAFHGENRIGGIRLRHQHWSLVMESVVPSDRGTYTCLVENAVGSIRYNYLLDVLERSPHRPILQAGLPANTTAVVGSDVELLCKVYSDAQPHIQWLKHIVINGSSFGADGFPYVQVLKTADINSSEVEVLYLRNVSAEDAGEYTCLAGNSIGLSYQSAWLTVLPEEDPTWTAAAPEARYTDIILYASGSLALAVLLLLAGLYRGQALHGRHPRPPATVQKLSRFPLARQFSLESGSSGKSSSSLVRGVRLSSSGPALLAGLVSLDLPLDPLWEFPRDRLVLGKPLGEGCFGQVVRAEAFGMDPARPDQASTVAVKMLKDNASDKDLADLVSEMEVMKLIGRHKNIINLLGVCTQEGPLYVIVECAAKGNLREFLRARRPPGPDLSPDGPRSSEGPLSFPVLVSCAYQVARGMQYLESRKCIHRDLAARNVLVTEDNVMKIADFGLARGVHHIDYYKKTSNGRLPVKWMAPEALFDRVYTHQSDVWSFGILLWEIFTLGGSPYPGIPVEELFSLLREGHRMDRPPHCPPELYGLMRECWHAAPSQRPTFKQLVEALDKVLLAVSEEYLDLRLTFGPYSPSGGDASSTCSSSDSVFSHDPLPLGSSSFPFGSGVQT
Chain of Non-receptor tyrosine-protein kinase TYK2 (Homo sapiens) (P29597 whole entry): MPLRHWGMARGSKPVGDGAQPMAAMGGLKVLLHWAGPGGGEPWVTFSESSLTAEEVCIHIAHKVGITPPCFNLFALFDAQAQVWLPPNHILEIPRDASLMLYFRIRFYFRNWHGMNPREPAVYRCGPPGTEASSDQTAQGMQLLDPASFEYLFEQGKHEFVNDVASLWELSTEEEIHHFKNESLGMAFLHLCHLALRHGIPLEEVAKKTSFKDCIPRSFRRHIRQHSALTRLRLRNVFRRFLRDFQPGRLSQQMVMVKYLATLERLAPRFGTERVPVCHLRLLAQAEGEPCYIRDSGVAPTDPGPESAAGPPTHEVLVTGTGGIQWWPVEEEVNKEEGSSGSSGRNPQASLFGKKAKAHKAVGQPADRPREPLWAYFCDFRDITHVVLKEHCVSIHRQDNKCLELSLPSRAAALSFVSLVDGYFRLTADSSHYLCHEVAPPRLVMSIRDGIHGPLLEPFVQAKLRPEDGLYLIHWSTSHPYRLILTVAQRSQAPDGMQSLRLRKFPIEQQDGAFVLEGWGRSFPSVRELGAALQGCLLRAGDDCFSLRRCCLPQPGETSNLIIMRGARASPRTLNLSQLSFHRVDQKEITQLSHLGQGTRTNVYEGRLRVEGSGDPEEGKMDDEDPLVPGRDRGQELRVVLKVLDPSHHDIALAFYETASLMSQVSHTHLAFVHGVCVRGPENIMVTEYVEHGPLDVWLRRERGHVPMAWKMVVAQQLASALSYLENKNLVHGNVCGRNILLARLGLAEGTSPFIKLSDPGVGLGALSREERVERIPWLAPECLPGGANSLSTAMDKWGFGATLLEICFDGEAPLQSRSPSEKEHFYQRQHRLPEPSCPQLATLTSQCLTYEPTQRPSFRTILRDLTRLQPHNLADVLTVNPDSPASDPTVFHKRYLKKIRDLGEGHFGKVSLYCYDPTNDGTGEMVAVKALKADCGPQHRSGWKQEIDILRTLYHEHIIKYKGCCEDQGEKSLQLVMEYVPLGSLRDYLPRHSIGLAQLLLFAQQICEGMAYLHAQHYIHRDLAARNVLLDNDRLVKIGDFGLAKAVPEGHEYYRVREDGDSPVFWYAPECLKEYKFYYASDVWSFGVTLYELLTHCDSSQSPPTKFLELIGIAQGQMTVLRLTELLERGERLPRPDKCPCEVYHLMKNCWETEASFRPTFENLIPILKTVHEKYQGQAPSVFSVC

In general, inhibition refers to the drop in the measured response relative to a control, in per cent. For `Nc1nccc(-c2c(-c3ccc(F)cc3)ncn2C2CCC(O)CC2)n1` (stereo not given), the inhibition turned out to be 0.55% in [1]; 1.87% in test [2]; 16.5% in test [3]; 0.09% in [4]; 1.16% in test [5]; 1.8% in [6]. In addition, the inhibition in test [7] was -0.14%; in test [8], 3.94%; in test [9] it was 0.09%; in test [10] it was 0.62%; in test [11], 2.9%; in [12], 5.1%. For the same compound, the inhibition is 40% in [13]; -8.32% in test [14]; 1.54% in [15]; -2.22% in test [16]; -1.06% in [17]; -3.35% in [18]. For the same compound, the inhibition was -2.66% in test [19] and -4.81% in [20].
For `O=C(Nc1n[nH]c2nc(-c3ccco3)ccc12)C1CC1`, the inhibition in test [1] turned out to be 2.6%; in test [2], 0.22%; in [3], 4.92%; in test [4], 1.05%; in test [5] it was 7.88%; in [6], 0.89%. In addition, the inhibition in test [7] is 9.22%; in test [8], -0.89%; in [9], -1.09%; in test [10] it was 2.23%; in test [11], 8.73%; in test [12], 0.35%. The inhibition was 0.02% in test [13]; 0.28% in test [14]; 0.47% in test [15]; 1.98% in test [16]; 3.43% in [17]; 1.17% in [18]. For the same compound, the inhibition in test [19] amounted to 4.38%; in [20], 4.75%.
For the compound `COc1cc2ncn(-c3cc(OCc4cccs4)c(C(N)=O)s3)c2cc1OC`, the inhibition is 1.23% in test [1]; 11.1% in [2]; 13.7% in test [3]; 2.16% in [4]; 10.3% in test [5]; 0.99% in test [6]. In addition, the inhibition in test [7] is 4.24%; in [8], -6.36%; in test [9], 0.53%; in [10], 2.86%; in [11], 8.04%; in test [12], 4.84%. Besides, the inhibition in test [13] is 21.2%; in [14] it was -0.46%; in test [15], 3.04%; in [16], 1.7%; in test [17], 0.38%; in test [18], 2.45%. Besides, the inhibition in test [19] was determined as 0.77%; in test [20], 1.73%.
With `O=C1NC(=O)C(c2cccc(Cl)c2)=C1Nc1ccc(Cl)c(C(=O)O)c1`, the inhibition turned out to be 1.23% in test [1]; 5.15% in [2]; 1.19% in test [3]; 2.61% in test [4]; 7.03% in test [5]; 3.91% in test [6]. The inhibition in test [7] was 0.25%; in [8], -6.52%; in [9], -1.23%; in [10], 1.77%; in [11], 2.5%; in test [12], 4.03%. Further, the inhibition in test [13] amounted to 6%; in test [14] it was 4.89%; in test [15] it was 2.76%; in test [16], 5.48%; in [17] it was 2.76%; in test [18] it was 6.61%. The inhibition turned out to be 4.77% in test [19] and 2.73% in test [20].
For `CCc1nccc2c1nc(-c1nonc1N)n2CC`, the inhibition is 1.32% in test [1]; -0.77% in test [2]; 3.85% in test [3]; -0.82% in [4]; 1.6% in test [5]; -0.04% in test [6]. For the same compound, the inhibition in test [7] is 0.33%; in test [8], -2.37%; in test [9], -2.82%; in test [10], -0.74%; in test [11], -0.82%; in test [12] it was 0.39%. Besides, the inhibition is 1.95% in test [13]; 1.4% in [14]; 0.96% in [15]; -0.39% in test [16]; 1.49% in [17]; 0.46% in test [18]. The inhibition in test [19] was 1.01%; in test [20], -4.45%.
On to `O=C(Nc1n[nH]c2cc(-c3ccccc3)ccc12)C1CC1`, for which the inhibition turned out to be 0.83% in test [1]; 1.51% in test [2]; 12.8% in [3]; 3.64% in test [4]; 2.3% in test [5]; 0.48% in [6]. Also, the inhibition in test [7] was 2.82%; in [8], -3.75%; in test [9], -4.78%; in test [10] it was 3.71%; in test [11] it was 16.1%; in test [12], 1.86%. The inhibition was determined as 5.44% in test [13]; 4.16% in test [14]; 1.7% in test [15]; 7.16% in [16]; 6.29% in test [17]; 6.47% in test [18]. The inhibition in test [19] is 6.53%; in test [20], -0.71%.
On to `CN(C)CCOc1ccc(-c2cc(-c3ccc4c(c3)CCC4=NO)c(-c3ccncc3)o2)cc1`, for which the inhibition in test [1] was -1.71%; in test [2] it was 1.5%; in test [3], 7.33%; in [4], -0.18%; in test [5], -0.16%; in test [6], -0.73%. The inhibition in test [7] was -1.89%; in test [8] it was -7.59%; in test [9], 0.1%; in test [10], -0.87%; in test [11], 2.92%; in [12], 2.18%. In addition, the inhibition in [13] is 9.45%; in [14] it was -2.95%; in [15], 0.13%; in [16], 48.5%; in test [17], 85%; in test [18], 56.3%. The inhibition in test [19] was 86.2%; in [20] it was -4.4%.
